Sfp inh: qHTS Assay for Inhibitors of Bacillus subtilis Sfp phosphopantetheinyl transferase (PPTase). 4'-phosphopantetheinyl transferase ffp (Bacillus subtilis), Q9F4F7. Biochemical Sfp PPTase activity, qHTS. Potency, µM, without a hit: largest response in the series, negative = inhibition, hits mostly inhibitors. 310,000 tested, 3.5% active;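 further: the enzyme is Sfp with the accession as filed and its product quenches rhodamine fluorescence; 0% = enzyme reaction without inhibitor and -100% = no enzyme wells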
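Compounds were incubated with enzyme (final 15 nM) for 15 min at room temperature before substrate addition started the reaction. Fluorescence at 525 nm excitation, 598 nm emission was recorded immediately and after 30 minutes.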
BAZ2B block: qHTS Assay for Inhibitors of BAZ2B. AID 504333, 2011. Potency, µM (series often up to 114 µM), without a hit: top-dose activity change, negative = inhibition, most hits filed as inhibitors. 360,000 tested, 4.4% active. AlphaScreen BAZ2B-H3K14Ac peptide displacement. Bromodomain adjacent to zinc finger domain protein 2B (Homo sapiens), Q9UIF8; further: on the % scale 0 is the no-effect control and ±100 the full control effect; nearly all actives have a fitted effect of over 60% in size
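AlphaScreen luminescence quantifies BAZ2B engagement of H3K14Ac peptide; the protein and biotinylated peptide are both at 50 nM final, buffer PBS pH 7.4 with 0.01% Tween-20, all steps at room temperature.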
G9a inh: qHTS Assay for Inhibitors of Histone Lysine Methyltransferase G9a; Histone-lysine N-methyltransferase EHMT2 (Homo sapiens), Q96KQ7; G9a H3K9 monomethylation, AlphaScreen, 2 h; Potency, µM (top dose mostly 102 µM), for inactives: at the top dose activity, negative = inhibition, most hits filed as inhibitors; 350,000 tested, 8.8% active; AID 504332, 2011; further: on the % scale 0 is the no-effect control and ±100 the full control effect; nearly all actives have a fitted effect of over 75% in size
Target sequence (Q96KQ7 913-1193 limits assumed): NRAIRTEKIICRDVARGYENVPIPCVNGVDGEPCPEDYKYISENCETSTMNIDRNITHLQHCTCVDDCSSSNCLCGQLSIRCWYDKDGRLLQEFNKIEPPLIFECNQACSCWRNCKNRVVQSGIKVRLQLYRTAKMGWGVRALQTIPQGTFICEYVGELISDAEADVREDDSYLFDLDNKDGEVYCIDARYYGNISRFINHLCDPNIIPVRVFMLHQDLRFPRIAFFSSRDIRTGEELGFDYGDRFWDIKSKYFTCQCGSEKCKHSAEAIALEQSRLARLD
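Readings reflect AlphaScreen signal from monomethyl-H3K9 antibody detection. HMT at 20 nM; substrate b-H3K9 500 nM; cofactor SAM 20 uM; 2 h RT reaction; compounds tested as titrations in qHTS with 15 min preincubation.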
HP1b binding inh: HTS for Inhibitors of HP1-beta Chromodomain Interactions with Methylated Histone Tails | AID 540317, 2011 | Potency, µM (titrated, usually from 114 µM), for inactives: top-dose activity change, negative = inhibition, hits mostly inhibitors | 390,000 tested, 0.56% active | AlphaScreen HP1-beta / biotin-H3K9me3 peptide binding | Chromobox protein homolog 1 (Homo sapiens), P83916; further: nearly all actives have a fitted effect of over 70% in size
Target sequence (P83916 whole entry, looked up): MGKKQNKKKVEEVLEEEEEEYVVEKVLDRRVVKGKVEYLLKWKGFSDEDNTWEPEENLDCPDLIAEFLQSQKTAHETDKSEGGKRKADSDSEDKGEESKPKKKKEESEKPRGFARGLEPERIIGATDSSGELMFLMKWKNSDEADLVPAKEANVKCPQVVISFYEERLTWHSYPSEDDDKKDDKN
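HP1-beta protein (50 nM final) preincubated 30 min at room temperature with biotinylated H3(1-18)K9me3 peptide (50 nM) in PBS pH 7.4, 0.01% Tween-20, then compound added for 30 min. AlphaScreen streptavidin donor/nickel chelate acceptor beads (10 ug/mL final), 30 min dark, luminescence read.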
PLK1 PBD block: qHTS for Inhibitors of PLK1-PDB (polo-like kinase 1 - polo-box domain): Primary Screen. Plk1 PBD binding of FITC phosphopeptide, fluorescence polarization. Potency, µM, without a hit: max response, negative = inhibition, most hits filed as inhibitors. 360,000 tested, 2.8% active; further: series mostly up to about 57 µM; on the % scale 0 is the no-effect control and ±100 the full control effect; nearly all actives have a fitted effect of over 65% in size
JMJD2A Tudor inh: qHTS Assay for Inhibitors of JMJD2A-Tudor Domain; Potency, µM (series often up to 114 µM), for the others: at the top dose activity change, negative = inhibition, hits mostly inhibitors; AlphaScreen JMJD2A-Tudor / H3K4me3 peptide binding; Lysine-specific demethylase 4A (Homo sapiens), O75164; 390,000 tested, 4.4% active; further: on the % scale 0 is the no-effect control and ±100 the full control effect; nearly all actives have a fitted effect of over 50% in size
* hit, by the source's call; ? = inconclusive; . = no result shown; [ ] = dose if it differs, or a comment. Hits are enriched below; roughly 12% of the tested compounds scored in any of these assays. The call rests on the fitted dose curve; in most records, active means well fitted curve in the direction sought with a large enough effect; inconclusive means small, poorly fitted or top-dose-only effect, or another doubt; inactive means no such curve, though single readings can be large; an effect the other way counts as inactive or inconclusive. Potency means the concentration at half of the fitted maximal effect.

SMILES | Sfp inh | BAZ2B block | G9a inh | HP1b binding inh | PLK1 PBD block | JMJD2A Tudor inh
Cc1ccc(C(=O)Nc2cccc(S(=O)(=O)N3CCOCC3)c2)cc1[N+](=O)[O-] | -4% | -23% | 2% | 1% | -6% | -34%
CC(C)c1ccccc1NCC(=O)N1CCN(Cc2ccccc2)CC1 | 9% | -33% | 50µM* | 24% | -8% | -29%
Cc1cc(NS(=O)(=O)c2ccc(NC(=O)COc3ccccc3Br)cc2)no1 | . | -2% | 4%[59 µM] | 19% | . | -15%
COc1ccc(CN(CC2CCCO2)S(=O)(=O)c2ccc(C(=O)O)cc2)cc1OC (stereo unspecified) | 1% | -6% | 56µM* | 45% | 2% | -7%
CC(NCc1ccccc1)C1COc2ccccc2O1 (stereo unspecified) | -9% | ? | 32µM* | -56% | 3% | 3.2µM*
CCn1cc(Cl)c(C(=O)Nc2ccc3c(c2)OCCO3)n1 | 12% | -3% | 5% | 22% | 0% | -7%
COc1ccc(Cn2nnnc2C(c2ccc(N(C)C)cc2)N2CCC(C)CC2)cc1 (stereo unspecified) | 0% | 28µM* | -121%[59 µM] | -48% | 8% | 45µM*
O=C1C=C(Nc2ccccc2)C(=O)c2ccccc21 | -16% | 7.9µM* | 14µM* | ? | 1% | ?
C=CCNCCOCCOc1ccc(Cl)cc1C(C)(C)C | -72% | 50µM* | 8.9µM* | -45% | 2% | 2µM*
CC(=O)N(CCC(Cc1ccccc1)c1ccc2c(c1)OCO2)Cc1ccccc1F (stereo unspecified) | 71µM* | -3% | 22% | 41% | -7% | -8%
COC(=O)c1ccccc1NC(=O)Cn1c(=O)n(CCCCC(=O)NCc2ccc3c(c2)OCO3)c(=O)c2ccccc21 | . | -1% | -26%[59 µM] | 11% | . | -6%
O=C(NCCc1c[nH]c2ccccc12)[C@H]1C[C@@H]1[C@H](NP(=O)(c1ccccc1)c1ccccc1)c1ccccc1 | 16% | . | . | . | . | .
COc1ccccc1CNCc1cc(=O)oc2c(C)c(C)ccc12 | 1% | 8% | -10% | 2% | -1% | -10%
Cc1ccccc1CC(=O)Nc1ccc2c(C)cc(=O)oc2c1 | 13% | -16% | . | 18% | -8% | -24%
CC(=O)c1ccc(N2CCN(c3ncccn3)CC2)c([N+](=O)[O-])c1 | -11% | -29% | -9% | -4% | -5% | -24%
O=[N+]([O-])c1ccc(-c2csc(NN=C3CCCC3)n2)cc1 | 16% | -1% | 50µM* | 18% | -12% | -28%
O=C(Nc1cccnc1)C(Cc1ccccc1)n1cccc1 (stereo unspecified) | -13% | ? | 50µM* | 1% | -16% | -18%
CCNC(=O)C1CCCN(C(=O)c2cccc(C#N)c2)CC1 (stereo unspecified) | . | . | . | . | 1% | .
NC(=O)c1ccc(N=Nc2c(O)c3ccccc3[nH]c2=O)cc1 | -8% | ? | ? | . | . | .
Cc1cc(C)n2nc(C(=O)OCC(=O)c3ccc(F)cc3)nc2n1 | . | -6% | 56µM* | 13% | 3% | -17%
O=C(COc1cc2oc(=O)cc(-c3ccccc3)c2cc1Cl)NCCN1CCOCC1 | 1% | -29% | 0% | 34% | -1% | -15%
CCN(CC)CCN1C(=O)C(=O)/C(=C(/O)c2ccc(F)cc2)C1c1cccnc1 (stereo unspecified) | 2% | -9% | 25µM* | 30% | ? | -14%
Cc1ccc(S(=O)(=O)NNC(=O)C(=O)NNS(=O)(=O)c2ccc(C)cc2)cc1 | 28% | -38% | 19% | 33% | -4% | 35µM*
CCOC(=O)C1(C)Oc2ccccc2C(C(=O)OC)=C1C(=O)OC (stereo unspecified) | -17% | . | 28µM* | 63% | ? | 3%
O=C(c1cccc([N+](=O)[O-])c1)N1CCN(c2ccc(Nc3ccccc3)nn2)CC1 | . | -19% | 1%[59 µM] | 2% | . | -26%
SMILES | Sfp inh | BAZ2B block | G9a inh | HP1b binding inh | PLK1 PBD block | JMJD2A Tudor inh
CSc1nnc(NC(=O)c2nc(S(=O)(=O)Cc3cccc(C)c3)ncc2Cl)s1 | -15% | 4% | 4.5µM* | 22%[57 µM] | ? | ?
O=C1C(=O)N(Cc2ccco2)C(c2cccs2)/C1=C(\O)c1cccc([N+](=O)[O-])c1 (stereo unspecified) | 45µM* | -30% | 24%[59 µM] | 32% | -6% | -19%
O=C(O)C(=Cc1ccccc1Cl)c1ccccc1 | . | . | . | . | -6% | .
CCc1cc(C(=O)N2CCOCC2)c(NC2=NS(=O)(=O)c3ccccc32)s1 | -26% | -37% | 89µM* | 40% | 0% | -4%
CN1c2ccc([N+](=O)[O-])cc2N(C)C1(C)c1ccccc1 (stereo unspecified) | ? | 8.9µM* | . | 10µM* | -3% | 10µM*
COc1ccccc1NC(=O)Cn1c(=O)n(-c2ccc(C)cc2)c(=O)c2ccc(C(=O)NCc3ccco3)cc21 | . | -12% | -7%[59 µM] | 11% | . | -14%
CSc1nc2c(c(=O)[nH]c(=O)n2C)n1C/C=C(\C)Cl | -21% | -8% | 40µM* | -11% | -9% | -8%
O=C(Nc1cccnc1)c1ccccc1O | 16% | -30% | 6%[59 µM] | 37% | -4% | -8%
CC(C)CC(=O)Nc1ccc(S(=O)(=O)NCc2ccco2)cc1 | 8% | -38% | 18µM* | 23% | -2% | -24%
O=C(c1ccccc1F)N1CCN(Cc2ccc3c(c2)OCO3)CC1 | -15% | 45µM* | -5%[0.501 µM] | 40µM* | -5% | 0.89µM*
NC(=O)c1c(NC(=O)c2ccccc2Cl)sc2c1CCC2 | -9% | -15% | . | 15% | 1% | -1%
Cc1cc(C)n(C(=O)CSc2ccc(Cl)cc2)n1 | 10% | -5% | . | 28% | 2% | 11%
O=C(NNS(=O)(=O)c1ccccc1[N+](=O)[O-])c1cccc([N+](=O)[O-])c1 | -6% | -6% | -21% | 41% | 17µM* | 10µM*
CN(C)C(=O)CCc1ccc2c3c([nH]c2c1)[C@]1(C)[C@@H](C(=O)N2CCOCC2)C[C@H](CC(=O)NCCC2=CCCCC2)C(=O)N1CC3 | . | . | . | 42% | -4% | -10%
COc1ccc(-c2[nH]ncc2CN(C)CCCN2CCOCC2)cc1F | -5% | 36% | 24% | 23% | -5% | -8%
O=C(NCc1nnc2c(C(F)(F)F)cc(Cl)cn12)c1ccco1 | 26% | 4% | 4% | 58% | -12% | -10%
Cc1cccc(OCCCCCN2CCOCC2)c1 | 21% | -2% | 18%[59 µM] | 22% | 2% | 1%

Compound activity deposited in PubChem BioAssay by National Center for Advancing Translational Sciences (NCATS).
